This passage reports outcome and Potency results from PubChem BioAssay (Tox21).

Values without a mark were called inactive. Results filed as inconclusive are left out. Active and inactive are the calls of the source. Calls follow the shape of the dose curve; as a rule, active = well fitted curve in the direction sought with a large enough effect in the repeat runs; inconclusive = weak or mixed curves; inactive = no such curve, though single readings can be large; an effect the other way counts as inactive or inconclusive.

A short description of assay [1]: qHTS RealTime-Glo MT Cell Viability Assay in HepG2 cells - 32 hour (AID 1224877). Also: nearly all actives have a fitted effect of over 55% in size. The conditions noted are these: RealTime-Glo luminescence; series mostly up to 76.8 µM. The gist of the method:
(§1)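 Tox21 10K library screened in qHTS format on HepG2 cells carrying RealTime-Glo reagents. Compounds were added after a 5 h preincubation, and the luminescent signal from continuous culture was measured repeatedly during 40 h treatment.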
A general note: Quantitative high-throughput screening tests each substance at several concentrations.

Assay [2] in a line: A CellTox Green Cytotoxicity Assay to monitor cytotoxicity in HepG2 cells - 24 hour (AID 1224878). Also: nearly all actives have a fitted effect of over 45% in size. Also: potency is read from the fitted curve at half-maximal effect. The conditions noted are these: CellTox Green fluorescence; series mostly up to 76.8 µM. The gist of the method: (§2)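 Read-out is fluorescence of a cyanine dye excluded from live cells that stains DNA of dead HepG2 cells, with signal proportional to cytotoxicity. Plates were read at 0, 8, 16, 24, 32 and 40 h after compound addition.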

The nature of assay [3]: A CellTox Green Cytotoxicity Assay to monitor cytotoxicity in HepG2 cells - 40 hour (AID 1224879). Also: nearly all actives have a fitted effect of over 40% in size. Also: potency is read from the fitted curve at half-maximal effect. The settings on record: CellTox Green fluorescence; series mostly up to 76.8 µM. The gist of the method: as §2
The nature of assay [4]: qHTS RealTime-Glo MT Cell Viability Assay in HEK293 cells - 0 hour (AID 1224880). Also: top concentration of the series differs between compounds; nearly all actives have a fitted effect of over 45% in size. The settings on record: RealTime-Glo luminescence; series mostly up to 76.8 µM. The gist of the method: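 Cells were seeded together with NanoLuc luciferase and a prosubstrate that viable cells reduce to a luciferase substrate. After a 5 h incubation at 37 C/5% CO2, compounds were added and luminescence was measured repeatedly during 40 h of treatment.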

Assay [5] in a line: A CellTox Green Cytotoxicity Assay to monitor cytotoxicity in HEK293 cells - 32 hour (AID 1224881). Also: nearly all actives have a fitted effect of over 40% in size. Also: potency is read from the fitted curve at half-maximal effect. The conditions noted are these: CellTox Green fluorescence; series mostly up to 76.8 µM. A digest of the protocol: (§3)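 Nonlytic real-time cytotoxicity: HEK293 + CellTox Green reagent plated, 5 h preincubation, pintool compound addition (23 nL in DMSO), 37 C for 40 h, fluorescence measured at successive time points.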

The nature of assay [6]: A CellTox Green Cytotoxicity Assay to monitor cytotoxicity in HepG2 cells - 0 hour (AID 1224882). Also: nearly all actives have a fitted effect of over 35% in size. Also: potency is read from the fitted curve at half-maximal effect. The conditions noted are these: CellTox Green fluorescence; series mostly up to 76.8 µM. The gist of the method:
as §2

A short description of assay [7]: A CellTox Green Cytotoxicity Assay to monitor cytotoxicity in HepG2 cells - 32 hour (AID 1224883). Also: nearly all actives have a fitted effect of over 50% in size. Also: potency is read from the fitted curve at half-maximal effect. The conditions noted are these: CellTox Green fluorescence; series mostly up to 76.8 µM. The gist of the method:
as §2

The nature of assay [8]: A CellTox Green Cytotoxicity Assay to monitor cytotoxicity in HEK293 cells - 8 hour (AID 1224884). Also: nearly all actives have a fitted effect of over 35% in size. Also: potency is read from the fitted curve at half-maximal effect. The settings on record: CellTox Green fluorescence; series mostly up to 76.8 µM. A digest of the protocol: as §3
Assay [9] is described as follows: qHTS RealTime-Glo MT Cell Viability Assay in HepG2 cells - 16 hour (AID 1224885). Also: nearly all actives have a fitted effect of over 50% in size. The settings on record: RealTime-Glo luminescence; series mostly up to 76.8 µM. The gist of the method: as §1
Assay [10] can be described thus: qHTS RealTime-Glo MT Cell Viability Assay in HEK293 cells - 24 hour (AID 1224886). Also: top concentration of the series differs between compounds; nearly all actives have a fitted effect of over 50% in size. The conditions noted are these: RealTime-Glo luminescence; series mostly up to 76.8 µM. A digest of the protocol: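 Luminescence generated by NanoLuc from substrate produced by living HEK293 cells served as the viability signal. Each value reflects the reading at its stated time point during continuous 40 h compound exposure at 37 C.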

Turning to `COc1ccc(CCO)cc1`, the outcome in assay [1] and in [9] was inactive. Further, the Potency entry in assay [2], in assay [3], in [4], in assay [5], in assay [6] and in assay [7] was “inactive” each time. The Potency result in assay [8] and in assay [10] was “inactive” each time.
In the case of `CC1(C)Oc2ccc(C#N)cc2[C@@H](N2CCCC2=O)[C@@H]1O`, the result in assay [1] and in assay [9] was inactive. The Potency result in assay [2], in [3], in assay [4], in assay [5], in assay [6] and in assay [7] was “inactive” throughout. Also, the Potency entry in assay [8] and in [10] was “inactive” throughout.
With `CC/C(C)=N\O[Si](C)(O/N=C(\C)CC)O/N=C(\C)CC`, the call in assay [1] and in [9] was inactive. The Potency entry in assay [2], in assay [3], in assay [4], in assay [5], in assay [6] and in assay [7] was “inactive” in each case. In addition, the Potency entry in assay [8] and in assay [10] was “inactive” each time.
Regarding `COCCc1ccccn1`, the molecule was classed as inactive in [1] and in assay [9]. Besides, the Potency result in assay [2], in [3], in assay [4], in [5], in assay [6] and in assay [7] was “inactive” each time. Further, the Potency entry in assay [8] and in assay [10] was “inactive” throughout.
On to `CCC(C(=O)OCCN1CCOC(c2ccccc2)C1C)c1ccccc1` (stereo not drawn), for which the molecule was classed as inactive in assay [1] and in assay [9]. Also, the Potency result in [2], in assay [3], in assay [4], in assay [5], in [6] and in [7] was “inactive” in each case. For the same molecule, the Potency result in assay [8] is “inactive”.
`CC1(C)O[C@H]2CC(=O)OC[C@]23[C@H]2CC[C@@]4(C)[C@H](c5ccoc5)OC(=O)[C@H]5O[C@]54[C@]2(C)C(=O)C[C@@H]13`: the outcome in assay [1] and in [9] was inactive. Besides, the Potency entry in assay [2], in assay [3], in assay [4], in assay [5], in assay [6] and in assay [7] was “inactive” in each case. Further, the Potency entry in assay [8] and in assay [10] was “inactive” throughout.
In the case of `COC(C)(OC)OC`, the outcome in assay [1] and in assay [9] was inactive. Moreover, the Potency result in assay [2], in [3], in assay [4], in [5], in [6] and in [7] was “inactive” throughout. Moreover, the Potency result in assay [8] and in assay [10] was “inactive” each time.
In the case of `C=C(C)C1CC=C(C)C(=O)C1` (stereo not drawn), the molecule was classed as inactive in assay [1] and in [9]. Also, the Potency entry in assay [2], in assay [3], in [4], in assay [5], in assay [6] and in assay [7] was “inactive” in each case. Also, the Potency entry in assay [8] and in assay [10] was “inactive” throughout.
Turning to `Fc1ccccc1`, the molecule was classed as inactive in [1] and in assay [9]. Besides, the Potency result in assay [2], in assay [3], in assay [4], in assay [5], in assay [6] and in [7] was “inactive” in each case. The Potency entry in assay [8] and in assay [10] was “inactive” throughout.
As to `CC(C)NCC(O)c1ccc2ccccc2c1` (stereo not drawn), the call in [1] and in [9] was inactive. For the same molecule, the Potency entry in assay [2], in [3], in assay [4], in assay [5], in assay [6] and in assay [7] was “inactive” throughout. The Potency result in assay [8] and in assay [10] was “inactive” throughout.
In the case of `CCCCOC(=O)[C@H](C)O`, the call in [1] and in assay [9] was inactive. In addition, the Potency result in assay [2], in [3], in [4], in [5], in [6] and in assay [7] was “inactive” throughout. In addition, the Potency entry in assay [8] and in [10] was “inactive” each time.
For `CC(C)=CCC[C@@](C)(O)[C@H]1CC=C(C)CC1`, the call in assay [1] and in assay [9] was inactive. The Potency result in assay [2], in assay [3], in [4], in [5], in [6] and in [7] was “inactive” in each case. The Potency result in assay [8] and in assay [10] was “inactive” throughout.
For the molecule `N#Cc1ccccc1O`, the molecule was called inactive in assay [1] and in [9]. In addition, the Potency result in assay [2], in assay [3], in assay [4], in assay [5], in assay [6] and in assay [7] was “inactive” each time. Besides, the Potency entry in assay [8] and in assay [10] was “inactive” in each case.
Take `CC(=O)O[C@@H]1CC2CCC1(C)C2(C)C` (stereo partly drawn): the molecule was called inactive in [1] and in [9]. In addition, the Potency entry in [2], in assay [3], in assay [4], in [5], in assay [6] and in [7] was “inactive” in each case. The Potency result in assay [8] and in assay [10] was “inactive” each time.
With `C#CCN[C@@H]1CCc2ccccc21`, the molecule was classed as inactive in assay [1] and in assay [9]. The Potency result in [2], in [3], in assay [4], in [5], in assay [6] and in assay [7] was “inactive” each time. For the same molecule, the Potency result in assay [8] and in assay [10] was “inactive” in each case.
Regarding `CCCCCc1cccc(=O)o1`, the outcome in assay [1] and in [9] was inactive. The Potency entry in [2], in [3], in assay [4], in [5], in [6] and in assay [7] was “inactive” in each case. Moreover, the Potency entry in [8] and in assay [10] was “inactive” each time.
For the molecule `C/C(=C1\CCOC(=O)S1)N(C=O)Cc1cnc(C)nc1N`, the molecule was called inactive in assay [1] and in [9]. The Potency result in assay [2], in assay [3], in [4], in assay [5], in assay [6] and in assay [7] was “inactive” in each case. For the same molecule, the Potency result in assay [8] and in assay [10] was “inactive” in each case.
On to `COc1cc2c(cc1OC)CN(C(=O)[C@H](C)N[C@@H](CCc1ccccc1)C(=O)O)[C@H](C(=O)O)C2`, for which the molecule was classed as inactive in assay [1] and in [9]. Besides, the Potency entry in [2], in [3], in assay [4], in assay [5], in [6] and in assay [7] was “inactive” throughout. Also, the Potency entry in assay [8] and in [10] was “inactive” in each case.
Take `O=C(CCCl)NCCc1ccccc1`: the result in [1] and in [9] was inactive. Further, the Potency result in [2], in assay [3], in assay [4], in assay [5], in assay [6] and in assay [7] was “inactive” throughout. Further, the Potency result in [8] and in assay [10] was “inactive” throughout.
For the molecule `CC(=O)C(C)O` (stereo not drawn), the result in [1] and in [9] was inactive. The Potency entry in assay [2], in assay [3], in [4], in assay [5], in assay [7] and in assay [8] was “inactive” throughout. The Potency result in assay [10] is “inactive”.
With `CC(C)COC(=O)c1ccccc1`, the outcome in assay [1] and in assay [9] was inactive. Besides, the Potency result in assay [2], in assay [3], in assay [4], in [5], in [6] and in [7] was “inactive” each time. Further, the Potency result in assay [8] and in [10] was “inactive” each time.
With `CCCCCCCCCOC(=O)CCCCC(=O)OCCCCCCC`, the call in assay [1] and in assay [9] was inactive. The Potency in [2] was 24.5 µM (active); in [3] it was 24.5 µM (active); in [5] it was 24.5 µM (active); in assay [6], 27.5 µM (active); in assay [7] it was 24.5 µM (active); in assay [8], 38.9 µM (active). For the same molecule, the Potency entry in [4] and in assay [10] was “inactive” throughout.
Regarding `CC(C)=CCC/C(C)=C/COC=O`, the molecule was called inactive in assay [1] and in assay [9]. The Potency result in [2], in [3], in assay [4], in assay [5], in [6] and in assay [7] was “inactive” throughout. Also, the Potency entry in assay [8] and in assay [10] was “inactive” each time.
